# Reference: PubChem BioAssay AID687041 (Broad Institute, 2013)
# Results with a measured potency or affinity are listed apart. Active and inactive are the calls of the source.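 Rule for the calls: active = compounds lowering miR-122 whose fitted half-maximal concentration is at most twice the top tested dose; inconclusive = flat fit with moderate reduction, or poor fit quality; inactive = the rest.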
# Test: endogenous miR-122 level reduction, dose response, orthogonal assay for miR-122 inhibitor project, cell-based, Huh7, RT-qPCR, dry powder (AID 687041)
# Conditions: Huh7 miR-122 level, 48 h; series mostly up to 35 µM
compound,measurement,value
O=C(CN1CCOCC1)Nc1ccc(Br)cc1C(=O)c1ccccc1,outcome,inactive
